# Results from PubChem BioAssay (NCI).
# Compounds without any hit were thinned out: in the full panel of roughly 79,000, 15% have a hit. Unmarked numbers belong to inactive results. Active and inactive are the calls of the source. No stated cut-off is given here; in the data, active means growth inhibition above about 70%; inactive means the rest.
# Tests used:
# [1] = NCI Yeast Anticancer Drug Screen. Data for the rad50 strain (AID 155);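 further: 0% = growth of vehicle-only cultures of the same strain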; conditions: S. cerevisiae rad50 strain growth inhibition, active compounds read high
# Procedure, shortened: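 Cells are treated with compound, grown, and their growth is then scored against vehicle-only cultures of the same repair-deficient yeast strain.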
# [2] = NCI Yeast Anticancer Drug Screen. Data for the mec2-1 strain (AID 157); conditions: S. cerevisiae mec2-1 strain, active compounds read high
# Procedure, shortened: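 Compounds were applied to mec2-1 yeast cells. Their growth was then compared with that of vehicle-treated cultures to give growth inhibition.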
# [3] = NCI Yeast Anticancer Drug Screen. Data for the sgs1 mgt1 strain (AID 161);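 further: 0% = growth of cultures given vehicle only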; conditions: S. cerevisiae sgs1 mgt1 strain, active compounds read high
# Procedure, shortened: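 Yeast cells carrying a defined DNA-repair defect were exposed to test compounds. Growth inhibition was measured relative to vehicle-treated controls.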
# [4] = NCI Yeast Anticancer Drug Screen. Data for the cln2 rad14 strain (AID 165);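 further: 0% = growth equal to vehicle treated cultures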; conditions: S. cerevisiae cln2 rad14 strain, active compounds read high
# Procedure, shortened: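 Strain: cln2 rad14 yeast, altered in cell cycle control and DNA damage repair. Read-out: growth inhibition vs vehicle.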
# [5] = NCI Yeast Anticancer Drug Screen. Data for the bub3 strain (AID 167); conditions: S. cerevisiae bub3 mutant strain, active compounds read high
# Procedure, shortened: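 Part of a panel of yeast mutants defective in DNA damage repair or cell cycle regulation. Each strain is grown with compound, and inhibition is calculated relative to solvent-treated cultures.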
# [6] = NCI Yeast Anticancer Drug Screen. Data for the mlh1 rad18 strain (AID 175); conditions: S. cerevisiae mlh1 rad18 strain growth inhibition, active compounds read high
# Procedure, shortened: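 A repair-deficient yeast strain is exposed to test compound, and growth is scored relative to vehicle-treated controls.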
# [7] = at 5.0 µM (retest, dose inferred, filed as 0.5)
# [8] = at 50.0 µM (retest, dose inferred, filed as 5.0)
SMILES,"growth inhibition [1, 7] [%]","growth inhibition [1, 8]",growth inhibition ([1]; at 50.0 µM),"growth inhibition [2, 7] [%]","growth inhibition [2, 8]",growth inhibition ([2]; at 50.0 µM),"growth inhibition [3, 7] [%]","growth inhibition [3, 8]",growth inhibition ([3]; at 50.0 µM),"growth inhibition [4, 7] [%]","growth inhibition [4, 8]",growth inhibition ([4]; at 50.0 µM),"growth inhibition [5, 7] [%]","growth inhibition [5, 8]",growth inhibition ([5]; at 50.0 µM),"growth inhibition [6, 7] [%]","growth inhibition [6, 8]",growth inhibition ([6]; at 50.0 µM)
CC[n+]1ccc(Nc2ccc(NC(=O)c3ccc(C(=O)Nc4ccc(Nc5cc[n+](CC)c(N)n5)cc4)cc3)cc2)nc1N,24,98% (active),98.2% (active),30,99% (active),98.9% (active),26,99% (active),99% (active),-3,98% (active),97.3% (active),28,96% (active),98% (active),50,99% (active),98.3% (active)
c1ccc(CN2CCC3(CC2)SSC2(CCN(Cc4ccccc4)CC2)S3)cc1,3,16%,53.7%,2,23%,23.4%,22,67%,61.2%,4,8%,68.3%,5,43%,27.1%,6,32%,52%
CCOC(=O)CC1=NC(=Nc2cc(Cl)ccc2Cl)SC1,21,66%,64.5%,23,56%,40.8%,22,69%,79.6% (active),24,30%,25.7%,29,82% (active),77.2% (active),38,75% (active),66.5%
Cc1ccc(C(=O)CC(O)(C(F)(F)F)C(F)(F)F)cc1[N+](=O)[O-],17,95% (active),88.9% (active),-17,97% (active),90% (active),3,45%,92.2% (active),25,94% (active),89.5% (active),5,96% (active),90.5% (active),9,97% (active),87.4% (active)
CC(O)c1cc(-c2ccc(Cl)cc2)nc2ccccc12 (stereo not given),12,97% (active),97.8% (active),4,98% (active),97.2% (active),6,98% (active),98% (active),14,98% (active),97.2% (active),1,98% (active),97.8% (active),-1,97% (active),96.5% (active)
CC(=O)N(C1=C(Cl)C(=O)c2ccccc2C1=O)c1ccc(F)cc1,28,99% (active),98.8% (active),39,98% (active),99.3% (active),35,99% (active),99.4% (active),13,98% (active),94.4% (active),57,99% (active),97.4% (active),39,99% (active),99.4% (active)
COc1ccc(N=Nc2ccc3oc(=O)c(C(=O)Nc4ccccc4C)cc3c2)cc1,3,98% (active),96.8% (active),-18,97% (active),97% (active),-8,96% (active),97.5% (active),1,86% (active),93% (active),-5,86% (active),97.7% (active),-2,98% (active),97.5% (active)
CCCC/C(=C\c1cc(Cl)c(O)c(Cl)c1)C(=O)O,4,79% (active),59.5%,2,79% (active),70.8% (active),2,82% (active),71.8% (active),-5,76% (active),72.4% (active),1,79% (active),56%,-16,85% (active),87.5% (active)
O=C1c2c(Br)sc(Br)c2[C@@H](NC(=O)C(F)(F)F)C1Br (stereo not given in full),8,99% (active),89.3% (active),3,97% (active),81.2% (active),19,99% (active),97% (active),-1,93% (active),28.1%,-3,94% (active),80% (active),17,99% (active),91.8% (active)
O=C1CCCC/C1=C\c1ccc(Cl)c(Cl)c1,12,99% (active),98.7% (active),6,100% (active),98.6% (active),47,100% (active),99% (active),5,99% (active),95.9% (active),9,99% (active),98.2% (active),18,99% (active),99.2% (active)
